{
  "source": "PubChem BioAssay AID540345",
  "about": "(The Scripps Research Institute Molecular Screening Center, 2011)",
  "tested_on": "Potassium Channel [KATP]",
  "experiment": "selectivity profile over receptors, transporters, CYPs – biochemical, Ricerca HitProfilingScreen, CYP450, set 2, selectivity assay for GPR7 antagonist project, profiling panel (AID 540345)",
  "details": "Ricerca radioligand binding/CYP panel, at 10 µM, active compounds read high",
  "note": "A number with no mark means an inactive call. No rule for the calls is given here.",
  "data": [
    {"smiles": "COc1ccc(Oc2c(Cl)cnn(C3c4ccccc4-c4ccccc43)c2=O)cc1", "values": [
      {"measurement": "inhibition", "result": -5, "unit": "%"}
    ]}
  ]
}
